# From PubChem BioAssay (EPA / NIEHS)
# Where “and” joins values, the source holds several entries; their conditions need not be identical. Identical values can stand only once. Inconclusive results are not listed. Calls of active or inactive are those of the source. How the source made its calls, unless noted: active means hit-call score of the fitted dose curve at least 0.9, where 1 is the maximum; inconclusive means response in the unintended direction; inactive means score below 0.9.
# Experiments:
# [1] = system: Sodium/Iodide Symporter (NIS), SLC5A5 (gene 6528); experiment: CPHEA_Stoker_NIS_Inhibition_RAIU: CPHEA's Radioactive Iodide Uptake (RAIU) Assay for Sodium/Iodide Symporter (NIS) Inhibition, Stoker and Laws Labs (AID 2283841)
# In short: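 HEK293T cells stably expressing human NIS (hNIS-HEK293T-EPA) were exposed to test chemicals at 0.001–100uM (0.5% final DMSO) with 125I at a final 329pM in HBSS/10mM HEPES pH 7.4. After 2 hours at room temperature and ice-cold washes, intracellular 125I was counted as CPM and normalized to DMSO wells.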
# [2] = CPHEA_Stoker_NIS_Cytotoxicity: Cytotoxicity Assessment for CPHEA's Radioactive Iodide Uptake (RAIU) Assay for Sodium/Iodide Symporter (NIS) Inhibition, Stoker and Laws Labs (AID 2283897);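 on AC50: active means loss of ATP signal versus DMSO meaning cytotoxicity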
# In short: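 hNIS-HEK293T-EPA human kidney cells were exposed for 2 hours at room temperature to test chemicals (0.001–100uM, 0.5% final DMSO) in HEPES-buffered HBSS, pH 7.4. Viability was read as ATP content by luciferase bioluminescence, loss of signal versus DMSO.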
# [3] = target: mouse Peroxisome Proliferator-activated Receptor gamma (PPARg), Pparg (gene 19016) (UniProt P37238); experiment: ATG_mPPARg_XSP2: Attagene TRANS-FACTORIAL Multi-Species (XSP2) HepG2 Assay for mouse Peroxisome Proliferator-activated Receptor gamma (PPARg) (AID 2283830);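 further: hits are gains in reporter mRNA above DMSO so AC50 marks activation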
# mouse Peroxisome Proliferator-activated Receptor gamma (PPARg), Pparg (gene 19016), sequence (P37238 whole entry, looked up, the tested form may be a part): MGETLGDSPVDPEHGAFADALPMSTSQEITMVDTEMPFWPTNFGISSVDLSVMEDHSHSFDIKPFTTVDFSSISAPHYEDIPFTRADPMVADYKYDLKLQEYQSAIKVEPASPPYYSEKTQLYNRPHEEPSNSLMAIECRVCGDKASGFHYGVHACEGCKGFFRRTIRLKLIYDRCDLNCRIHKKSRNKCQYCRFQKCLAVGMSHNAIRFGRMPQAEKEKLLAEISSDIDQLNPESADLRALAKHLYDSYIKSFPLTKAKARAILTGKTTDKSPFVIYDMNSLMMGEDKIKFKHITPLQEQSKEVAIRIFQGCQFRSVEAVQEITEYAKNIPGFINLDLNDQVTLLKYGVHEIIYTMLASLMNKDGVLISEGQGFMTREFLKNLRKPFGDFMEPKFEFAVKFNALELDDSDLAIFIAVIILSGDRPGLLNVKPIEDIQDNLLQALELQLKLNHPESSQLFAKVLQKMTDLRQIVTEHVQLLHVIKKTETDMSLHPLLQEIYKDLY
# In short: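 HepG2 cells transiently transfected with GAL4-UAS reporter units for chimeric NR-Gal4 proteins including mouse PPARg, exposed 24 h; medium contained 3 nM 6-alpha-fluorotestosterone and 1.5 nM norgestrel. Reporter mRNA quantified by RT-PCR, HpaI digestion and capillary electrophoresis, vs DMSO.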
# [4] = target: zebrafish Thyroid Hormone Receptor alpha (TRa), thraa (gene 30670) (UniProt Q98867); experiment: ATG_zfTRa_XSP2: Attagene TRANS-FACTORIAL Multi-Species (XSP1) HepG2 Assay for zebrafish Thyroid Hormone Receptor alpha (TRa) (AID 2283832);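 further: actives raise zebrafish TRa-Gal4 reporter transcript above DMSO baseline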
# zebrafish Thyroid Hormone Receptor alpha (TRa), thraa (gene 30670), sequence (Q98867 whole entry, looked up, the tested form may be a part): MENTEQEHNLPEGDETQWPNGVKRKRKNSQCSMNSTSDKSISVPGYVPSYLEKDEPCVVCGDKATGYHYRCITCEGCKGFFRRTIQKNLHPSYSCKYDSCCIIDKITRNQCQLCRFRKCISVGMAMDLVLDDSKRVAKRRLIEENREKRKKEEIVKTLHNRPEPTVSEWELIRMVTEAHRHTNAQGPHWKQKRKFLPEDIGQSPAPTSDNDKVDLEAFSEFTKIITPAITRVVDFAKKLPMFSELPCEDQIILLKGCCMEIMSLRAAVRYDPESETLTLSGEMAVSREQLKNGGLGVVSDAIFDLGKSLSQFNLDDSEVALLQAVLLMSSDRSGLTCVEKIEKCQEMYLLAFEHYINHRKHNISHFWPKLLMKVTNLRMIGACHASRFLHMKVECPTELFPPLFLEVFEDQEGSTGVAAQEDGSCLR
# In short: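 Transient transfection of human HepG2 with GAL4-UAS reporter units, then 24 h chemical treatment. RNA isolated, reverse-transcribed, PCR-amplified, FAM-labelled, HpaI-digested and run on capillary electrophoresis. Gain-of-signal relative to DMSO.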
# [5] = system: zebrafish Peroxisome Proliferator-activated Receptor gamma (PPARg), gene 557037; experiment: ATG_zfPPARg_XSP2: Attagene TRANS-FACTORIAL Multi-Species (XSP2) HepG2 Assay for zebrafish Peroxisome Proliferator-activated Receptor gamma (PPARg) (AID 2283833);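 further: actives increase reporter signal over DMSO so AC50 reflects activation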
# In short: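 HepG2 cells transiently transfected with GAL4-UAS reporter units expressing a zebrafish PPARg–GAL4 chimera; compound exposure 24 h. Reporter mRNA quantified by RT-PCR with fluorescent labelling and capillary electrophoresis; gain of signal fitted relative to DMSO baseline.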
# [6] = system: turtle Thyroid Hormone Receptor, alpha (TRa), gene 101949057; experiment: ATG_trTRa_XSP2: Attagene TRANS-FACTORIAL Multi-Species (XSP1) HepG2 Assay for turtle Thyroid Hormone Receptor, alpha (TRa) (AID 2283834);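 further: hits raise reporter mRNA over the DMSO baseline so AC50 marks activators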
# In short: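 HepG2 cells transiently transfected with multiplexed GAL4-UAS reporter units expressing chimeric NR-Gal4 proteins were dosed for 24 hours. Reporter mRNA was quantified by RT-PCR with 6-FAM labelling and capillary electrophoresis, gain of signal scored against DMSO.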
# [7] = ATG_M_61_XSP2: Attagene TRANS-FACTORIAL Multi-Species (XSP2) HepG2 Assay for M61 Transcription Factor (Internal Marker) (AID 2283835; active means hit-call score of the fitted dose curve at least 0.9, where 1 is the maximum; inactive means score below 0.9;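 further: reporter mRNA of an internal background marker read by RT-PCR and capillary electrophoresis; active means a rise in signal above the DMSO baseline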)
# In short: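 First, HepG2 cells are transfected with reporter units under GAL4-UAS control. Next, chemicals are applied for 24 h. Then total RNA is reverse-transcribed, amplified, fluorescently labelled and sized by capillary electrophoresis, with gain of signal scored against DMSO.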
# [8] = target: zebrafish Thyroid Hormone Receptor beta (TRb), thrb (gene 30607) (UniProt Q9PVE4); experiment: ATG_zfTRb_XSP2: Attagene TRANS-FACTORIAL Multi-Species (XSP1) HepG2 Assay for zebrafish Thyroid Hormone Receptor beta (TRb) (AID 2283836);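 on AC50: potency for induction of reporter signal above DMSO so agonist direction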
# zebrafish Thyroid Hormone Receptor beta (TRb), thrb (gene 30607), sequence (Q9PVE4 whole entry, looked up, the tested form may be a part): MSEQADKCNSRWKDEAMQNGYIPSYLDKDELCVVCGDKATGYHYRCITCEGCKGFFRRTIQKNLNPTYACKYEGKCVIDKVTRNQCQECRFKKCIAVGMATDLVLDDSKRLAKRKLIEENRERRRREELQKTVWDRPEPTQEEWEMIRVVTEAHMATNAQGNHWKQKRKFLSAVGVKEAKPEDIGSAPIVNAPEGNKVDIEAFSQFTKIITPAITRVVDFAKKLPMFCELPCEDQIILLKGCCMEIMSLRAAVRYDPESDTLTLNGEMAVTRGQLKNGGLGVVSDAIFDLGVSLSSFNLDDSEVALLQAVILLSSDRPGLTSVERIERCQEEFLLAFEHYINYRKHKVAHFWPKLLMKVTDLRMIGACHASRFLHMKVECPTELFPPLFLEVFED
# In short: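 Human liver HepG2, transient MRTU transfection (NR-Gal4 chimeras, GAL4-UAS reporters); 24 h compound exposure; total RNA → oligo(dT) RT → PCR → 6-FAM label → HpaI cut → CE fluorescence. DMSO = negative control/baseline.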
# [9] = target: frog Thyroid hormone Receptor alpha (TRa), thra-a (gene 397942) (UniProt P15204); experiment: ATG_frTRa_XSP2: Attagene TRANS-FACTORIAL Multi-Species (XSP2) HepG2 Assay for frog Thyroid hormone Receptor alpha (TRa) (AID 2283839);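 further: AC50 reflects induction of frog TRa-driven reporter mRNA above DMSO baseline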
# frog Thyroid hormone Receptor alpha (TRa), thra-a (gene 397942), sequence (P15204 whole entry, looked up, the tested form may be a part): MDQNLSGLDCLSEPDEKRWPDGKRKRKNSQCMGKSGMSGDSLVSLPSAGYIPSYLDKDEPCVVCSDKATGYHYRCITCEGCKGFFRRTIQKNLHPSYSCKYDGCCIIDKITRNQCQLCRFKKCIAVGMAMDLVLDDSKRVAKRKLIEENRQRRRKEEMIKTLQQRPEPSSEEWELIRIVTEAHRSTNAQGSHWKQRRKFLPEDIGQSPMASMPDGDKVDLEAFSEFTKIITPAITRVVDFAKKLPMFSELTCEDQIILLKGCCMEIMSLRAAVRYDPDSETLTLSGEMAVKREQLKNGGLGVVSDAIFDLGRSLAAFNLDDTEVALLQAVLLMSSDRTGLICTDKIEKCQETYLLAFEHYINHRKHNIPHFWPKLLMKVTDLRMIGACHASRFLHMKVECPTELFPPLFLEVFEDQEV
# In short: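 HepG2 cells transiently transfected with multiplexed GAL4-UAS reporter units expressing chimeric frog TRα-Gal4; reporter mRNA read 24 h after dosing by RT-PCR, FAM-labelled primer extension, HpaI digest and capillary electrophoresis. Gain of signal fitted versus DMSO.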
# [10] = CEETOX_H295R_OHPREG_noMTC: CeeTox H295R High-throughput Steroidogenesis Assay for OH-Pregnenolone (OHPREG), maximum tolerated concentration (MTC) filtered results only (AID 2283912; active means hit-call score of the fitted dose curve at least 0.9, where 1 is the maximum; inactive means score below 0.9); details: actives raise or lower the signal
# In short: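 Steroidogenesis in H295R cells (OECD 456, modified): after 48 h forskolin priming and 48 h chemical treatment, secreted 17alpha-hydroxypregnenolone is measured by HPLC-MS/MS. Activity is fitted in both directions against DMSO; concentrations are not filtered by MTT-based MTC.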
# [11] = CEETOX_H295R_OHPROG_noMTC: CeeTox H295R High-throughput Steroidogenesis Assay for OH-Progesterone (OHPROG), maximum tolerated concentration (MTC) filtered results only (AID 2283914; active means hit-call score of the fitted dose curve at least 0.9, where 1 is the maximum; inactive means score below 0.9); details: actives raise or lower the signal
# In short: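 Forskolin 10 uM, 48 h prestim → test cmpd in DMSO (0.1% final), 48 h → medium MTBE extraction → LC-MS/MS quant of 17alpha-OH-progesterone. Bidirectional fit vs DMSO; no MTT-based MTC filtering.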
# [12] = CEETOX_H295R_11DCORT_noMTC: CeeTox H295R High-throughput Steroidogenesis Assay for 11-Deoxycortisol (11DCORT), maximum tolerated concentration (MTC) filtered results only (AID 2283911; active means hit-call score of the fitted dose curve at least 0.9, where 1 is the maximum; inactive means score below 0.9); details: actives raise or lower the signal
# In short: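 HPLC-MS/MS read-out of 11-deoxycortisol after MTBE extraction of H295R medium. Cells: forskolin 10 uM pre-stimulation 48 h, chemical 48 h, 0.1% DMSO final. Bidirectional fit vs DMSO baseline; no MTC filtering.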
# [13] = CEETOX_H295R_CORTISOL_noMTC: CeeTox H295R High-throughput Steroidogenesis Assay for Cortisol, maximum tolerated concentration (MTC) filtered results only (AID 2283916; active means hit-call score of the fitted dose curve at least 0.9, where 1 is the maximum; inactive means score below 0.9); details: actives raise or lower the signal
# In short: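 Cortisol secretion measured by LC-MS/MS after 48 h chemical treatment (final 0.1% DMSO) of forskolin-primed (10 uM, 48 h) H295R cells; gain or loss fitted relative to DMSO, without maximum-tolerated-concentration filtering.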
# [14] = CEETOX_H295R_CORTIC_noMTC: CeeTox H295R High-throughput Steroidogenesis Assay for Corticosterone (CORTIC), maximum tolerated concentration (MTC) filtered results only (AID 2283917; active means hit-call score of the fitted dose curve at least 0.9, where 1 is the maximum; inactive means score below 0.9); details: actives raise or lower the signal
# In short: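 Following OECD 456 with minor changes, H295R cultures received 10 uM forskolin for 48 h, then test chemical at 0.1% DMSO for 48 h. Media steroids were extracted and measured by LC-MS/MS.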
# [15] = CEETOX_H295R_DOC_noMTC: CeeTox H295R High-throughput Steroidogenesis Assay for DOC, maximum tolerated concentration (MTC) filtered results only (AID 2283918; active means hit-call score of the fitted dose curve at least 0.9, where 1 is the maximum; inactive means score below 0.9); details: actives raise or lower the signal
# In short: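 11-Deoxycorticosterone secreted by human adrenal H295R cells quantified by HPLC-MS/MS after 48 h chemical exposure (0.1% DMSO), following 48 h 10 uM forskolin prestimulation. Concentrations not filtered by MTT-derived MTC; bidirectional fitting.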
structure (smiles),measurement,setting,value
CN(C[C@@H](CC[N+]12CCC(C3CCCCC3)(CC1)CC2)c1ccc(Cl)c(Cl)c1)C(=O)c1cc(C(F)(F)F)cc(C(F)(F)F)c1,AC50,[1],66.3 µM (active)
same,AC50,[2],10.5 µM (active)
O=C(Nc1ccc(Cl)cc1)Nc1ccc(Cl)c(Cl)c1,outcome,[1],inactive
same,outcome,[2],inactive
CCCCCCCCCCCC[N+](C)(C)C,outcome,[1],inactive
same,outcome,[2],inactive
O=C(OCCCCCCOC(=O)c1ccccc1)c1ccccc1,outcome,[2],inactive
OC12N=C(c3ccccc3)SC1Cc1cc(Cl)ccc12 (configuration not stated),outcome,[1],inactive
same,outcome,[2],inactive
CCN(CC)C(=O)c1cc(S(=O)(=O)Cc2ccccc2)c(N2CCC(c3ccccc3)CC2)cc1N(CC)CCN(C)C,outcome,[1],inactive
same,outcome,[2],inactive
O=C(O)Cc1cc(I)c(Oc2ccc(O)c(I)c2)c(I)c1,AC50,[3],1 µM (active) and 390 nM (active)
same,AC50,[4],0.00602 µM (active)
same,outcome,[5],inactive
same,AC50,[6],0.00328 µM (active)
same,outcome,[7],inactive
same,AC50,[8],0.504 nM (active) and 5.79 nM (active)
same,AC50,[9],0.519 nM (active) and 0.826 nM (active)
same,AC50,[1],88.5 µM (active)
same,outcome,[2],inactive
CCCCCc1ccc(N)cc1,outcome,[2],inactive
same,outcome,[10],inactive
same,AC50,[11],12.4 µM (active)
CCCCCCCCOc1ccc(C(=O)c2ccccc2)c(O)c1,AC50,[10],30.9 µM (active)
same,AC50,[11],27.4 µM (active)
Cc1oc2c(NC(=O)c3c(Cl)cccc3Cl)cccc2c1C(C)(C)O,outcome,[2],inactive
CC(=O)N1CCN(c2ccc(OC[C@H]3CO[C@](Cn4ccnc4)(c4ccc(Cl)cc4Cl)O3)cc2)CC1,AC50,[1],50 µM (active)
same,AC50,[2],9.92 µM (active)
CC/C(=C(/CC)c1ccc(O)cc1)c1ccc(O)cc1,outcome,[6],inactive
same,outcome,[7],inactive
same,outcome,[8],inactive
same,outcome,[1],inactive
same,AC50,[2],9.92 µM (active)
same,AC50,[12],45 µM (active)
same,AC50,[13],34.8 µM (active)
same,AC50,[14],35.4 µM (active)
same,AC50,[15],84.6 µM (active)
